The sample as a whole holds a higher share of hits than the screen did.
ST2 IL33 inh = inhibitors of human ST2 (IL1RL1) binding to IL-33. Q01638. AlphaLISA ST2-Fc/biotin-IL-33 interaction, 1 h. inhibition, % for hits at 17 µM. actives 2.3% (n = 78,000); in the data active = inhibition above about 30%
Target sequence (Q01638 whole entry, looked up): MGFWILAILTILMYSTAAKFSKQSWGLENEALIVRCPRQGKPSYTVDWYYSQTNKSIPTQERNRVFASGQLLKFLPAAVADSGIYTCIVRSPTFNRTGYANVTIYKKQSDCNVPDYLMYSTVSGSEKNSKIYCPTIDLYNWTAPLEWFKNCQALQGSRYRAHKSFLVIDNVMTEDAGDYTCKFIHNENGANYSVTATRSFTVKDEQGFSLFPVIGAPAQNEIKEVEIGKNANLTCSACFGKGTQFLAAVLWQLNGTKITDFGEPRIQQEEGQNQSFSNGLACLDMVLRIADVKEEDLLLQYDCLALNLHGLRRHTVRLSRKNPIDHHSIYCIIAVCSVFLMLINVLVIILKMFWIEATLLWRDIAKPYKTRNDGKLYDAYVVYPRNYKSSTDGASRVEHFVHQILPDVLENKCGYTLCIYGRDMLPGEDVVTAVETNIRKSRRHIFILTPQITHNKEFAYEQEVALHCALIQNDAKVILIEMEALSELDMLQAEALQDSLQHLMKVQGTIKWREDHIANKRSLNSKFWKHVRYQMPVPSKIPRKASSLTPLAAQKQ
The depositor's hits bear a star; i = inactive; ! = not active in a repeat.

SMILES	ST2 IL33 inh
CCOc1ccc(NC(=O)COc2ccc(OC)cc2)cc1	i
CSc1ccc(CNCc2cccnc2N2CCCC(O)C2)cc1 (configuration not stated)	i
O=C1c2cccc3cccc(c23)C(=O)N1CCNCCO	i
CCOC(=O)CC1(NC(=O)C2CCC(=O)N(CCc3ccccn3)C2)CCCCC1 (configuration not stated)	i
Cc1ccc2nc(-c3c[nH]c4ccccc34)c(NC3CCCC3)n2c1	i
COc1ccc(/C=C(\C#N)c2nc3ccc(C)cc3[nH]2)cc1O	46%*
CC(=O)c1cccc(Nc2ncnc3c2cnn3-c2cccc(C)c2)c1	i
N#CSCc1ccc([N+](=O)[O-])cc1	i
CC(=O)c1ccc(NC(=O)c2cc3cc(Br)ccc3oc2=O)cc1	39%*
Cc1ccc(N2C(=O)c3cccc(N)c3C2=O)c(C)c1	i
COC(=O)c1sc2ccccc2c1NC(=O)COc1ccc(Cl)cc1	i
Cc1cccc(N2C(=O)CC(N3CCOCC3)C2=O)c1 (configuration not stated)	i
O=C(c1cccn2c(=O)c3sccc3nc12)N1CCN(c2ccccc2)CC1	i
O=C(CN1C(=O)/C(=C\c2ccc(Cl)cc2)Sc2ccccc21)NCCN1CCOCC1	30%*
CC(C)(C)C(=O)NCCSc1c[nH]c2ccccc12	i
Cc1ccccc1-c1nnn(Cc2ccc([N+](=O)[O-])cc2)n1	i
CC1CC(C)CN(C(=O)c2ccc([N+](=O)[O-])cc2)C1 (configuration not stated)	i
FC(F)(F)c1cccc(-c2ncnn2-c2ccc(Br)nc2)c1	i
O=C1S/C(=C/c2cccc(Cl)c2)C(=O)N1CN1CCCCC1	i
O=C(Nc1ccccc1Cl)c1ccccc1[N+](=O)[O-]	i
COc1ccc(CN2CCc3[nH]cnc3C2C(C)C)cc1O (configuration not stated)	i
O=C(CCCn1c(=O)c2sccc2n(Cc2cccc([N+](=O)[O-])c2)c1=O)NCc1ccco1	i
CC(=O)N1/C(=C/c2ccncc2)C(=O)c2ccccc21	39%*
Oc1ccc(Nc2nc(-c3ccccn3)cs2)cc1	i
Cc1[nH]c(=O)[nH]c(=O)c1S(=O)(=O)NC1CCCCC1C (configuration not stated)	i
SMILES	ST2 IL33 inh
CCOc1ccc(/C=C2\N=C(SC)SC2=O)cc1	44%*
COc1ccccc1CN(Cc1cccc(C)c1)C(=O)c1ccc(=O)n(C)c1	i
CCOc1ccc(S(=O)(=O)NC2CCCCC2)c2cccnc12	i
CCc1ccccc1NC(=O)c1ccccc1[N+](=O)[O-]	i
CC(=O)Nc1ccc(CN2CCN(c3ccc(Cl)cc3)CC2)cc1	i
CCN(CC)c1ccc(NC(=O)Cc2ccccc2)cc1	36%*
C=CCN1C(=O)NC(=O)/C(=C/c2ccc(OCc3ccccc3F)cc2)C1=O	i
CCn1cc(S(=O)(=O)CC(=O)NC2CCCCC2)c2ccccc21	i
O=[N+]([O-])c1cccc2c1NC(c1cccc(Cl)c1Cl)C1CC=CC21 (configuration not stated)	39%*
Cc1ccc(NC(=O)c2cc3c(C)nn(-c4ccccc4)c3s2)cc1[N+](=O)[O-]	36%*
CCCOc1ccc(NC(=O)c2ccc(OC)cc2)cc1	i
Cc1cccc(Nc2c3c4c(cccc4n(C)c2=O)C(=O)c2ccccc2-3)c1	i
CS(=O)(=O)N(CC(=O)Nc1cccnc1)c1cc(Cl)cc(Cl)c1	i
Cc1ccc(NC(=O)Cc2c(C(=O)O)[nH]c3ccc(Cl)cc23)cc1F	i
O=C1CCCC2=C1C(c1c(Cl)cccc1Cl)Nc1ccccc1N2 (configuration not stated)	i
CC1(C)CC(=O)C2=C(C1)Nc1ccccc1N(C(=O)Cc1ccc(Cl)cc1)C2c1cccnc1 (configuration not stated)	40%*
Cc1ccc(NC(=O)N2Cc3[nH]cnc3C[C@H]2c2nc(-c3ccc4ccccc4c3)no2)cc1	i
COc1ccc(C(=O)/C=C(\C)c2ccc(OC)cc2)cc1	43%*
CN1C[C@@H](NC(=O)COc2ccccc2)C[C@H]1c1nc(-c2cccnc2)no1	65%*
Cc1ccccc1-n1c(N)c(C#N)c2nc3ccccc3nc21	30%*
Cc1ccc(Nc2nc(-c3ccc(O)c(O)c3)cs2)nc1	42%*
Cc1cccc(-c2nnc(-c3nc(NCc4ccccc4C)c4ccccc4n3)o2)c1	i
O=C(c1ccccc1[N+](=O)[O-])N1CCCCC1	i
COc1ccc(N(CC(=O)Nc2ccc(F)cc2)S(=O)(=O)c2ccccc2)c(OC)c1	i
COc1ccc2[nH]cc(C(=O)c3ccc(C)cc3)c(=O)c2c1	i
SMILES	ST2 IL33 inh
CSc1nc2nc3c(cc2c(=O)n1-c1ccccc1C)COC(C)(C)C3	i
COc1ccc(C(Nc2cc(C)ccn2)c2ccc3ccc(C)nc3c2O)cc1OC (configuration not stated)	i
NC(=O)c1ccc(NC(=O)C2CCN(C(=O)Cc3ccccc3)CC2)cc1	i
Cc1n[nH]c(=O)n1-c1ccc(F)c(Cl)c1	i
Fc1ccc(CN2CCN(c3ccccn3)CC2)cc1Br	33%*
CSc1nc2c(c(=O)[nH]1)C(c1ccncc1)C1=C(CCCC1=O)N2 (configuration not stated)	i
O=C(CN1CCN(Cc2ccccc2Cl)S1(=O)=O)Nc1ccc2c(c1)OCO2	i
O=[N+]([O-])c1ccc(-c2nc(NCc3cccnc3)c3ccccc3n2)cc1	96%*!
COc1ccccc1N1CCN([C@@H]2[C@H](O)[C@H](CO)O[C@@H]2CNC2CCN(C)CC2)CC1	i
COCCNC(=O)c1cc2cc3cc(OC)ccc3nc2s1	i
O=C(Nc1ccc(N2CCCC2)cc1)C(Cl)(Cl)Cl	38%*
COc1ccc2nc(N=C(N)NC(C)=O)nc(C)c2c1	i
NC(=O)c1ccnc(N2CCN(C/C=C/c3ccccc3)CC2)c1	i
CCOc1ccccc1-c1cnc(N)nc1	i
COc1cccc2sc(N3CCOCC3)nc12	i
O=C1Nc2ccccc2C1=Nc1ccc(C(=O)O)cc1	i
Cc1sc2nc(SCc3ccc(C(=O)NCCO)cc3)[nH]c(=O)c2c1C	i
CN(C)c1ncccc1CNC(=O)Cc1ccc(O)c(F)c1	i
CCCCOc1ccc(CNC(=O)CN2C(=O)c3cccnc3Sc3ccccc32)cc1	i
CCc1ccc(-c2cn(-c3ccc(Br)cc3)c(=O)[nH]2)cc1	i
COCc1cc(C)nc2sc(C(=O)Nc3ccccc3)c(N)c12	i
O=C(O)c1cccc(NC(=O)c2ccc(S(=O)(=O)N3CCCCC3)cc2)c1	i
Cc1ccc(-n2c(SCC(=O)N3CCCCCC3)nc3c(c2=O)SCC3)cc1	i
Cc1ccc(S(=O)(=O)Nc2ccc3n(c2=O)C[C@H]2C[C@@H]3CN(C(=O)c3cccc(C(=O)O)c3)C2)cc1	i
COc1ccc(/C=C2\N=C(c3ccc(C)c([N+](=O)[O-])c3)OC2=O)cc1	i
CCNC(=O)O[C@@H]1CO[C@H]2[C@@H]1OC[C@@H]2NC(=O)Nc1ccc(C(C)C)cc1	i
COc1ccc(/C=C(\C#N)c2ccc([N+](=O)[O-])cc2)c(OC)c1	48%*

From PubChem
